# Rows were chosen to be rich in hits. Some 9.9% of all compounds tested hit in one or more screens of this group.
# KB-3-1 cytotox: KB-3-1 parental cell cytotoxicity; KB-3-1 viability, CellTiter-Glo ATP luminescence, 72 h; Potency, µM (series often up to 46.1 µM), usual class: cytotoxic; actives 1.4% (n = 400,000); AID 1347075; further: potency means the concentration at half of the fitted maximal effect; on the % scale 0 is the no-effect control and ±100 the full control effect; nearly all actives have a fitted effect of over 60% in size
#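 KB-3-1 cells, DMEM (no phenol red) + 10% FBS; compound by pin transfer, 72 h, 37 °C. Readout: CellTiter-Glo luminescence after 10 min. Data normalized, curve-fitted.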
# IL1B secr inh: inflammasome signaling inhibition, IL-1 beta readout; AID 743279; actives 4.7% (n = 360,000); THP-1 LPS/ATP IL-1B secretion, AlphaLISA, 16 h; active compounds read low; activity change, % at 57.5 µM; in the data active means activity change below about -50%; inconclusive means mostly about -30% to -49%; further: on the % scale 0 is the no-effect control and ±100 the full control effect
#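 Secreted IL-1B measured by AlphaLISA bead assay after 16 h compound exposure of THP-1 cells; compounds (final up to 57.5 uM) added 1 h before LPS (250 ng/mL) and ATP (1.25 mM) stimulation; lower signal means less secretion.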
# MCF10A rereplic: induces DNA re-replication in MCF 10a normal breast cells; MCF 10A DNA re-replication, Hoechst nuclear intensity, 48 h; Potency, µM (titrated, usually from 46.1 µM), without a hit: top-dose activity, positive = re-replication, actives largely listed as activators; actives 2.9% (n = 350,000); AID 624296; further: potency means the concentration at half of the fitted maximal effect; % of control where 0% means no effect; nearly all actives have a fitted effect of over 50% in size
# SW480 rereplic: inducers of DNA re-replication in SW480 colon cancer cells | SW480 DNA re-replication, Hoechst DNA content imaging, 48 h | Potency, µM (doses to about 46.1 µM), without a hit: top-dose re-replication activation, actives largely listed as activators | actives 1.8% (n = 340,000) | AID 624297; further: potency means the concentration at half of the fitted maximal effect; % of control where 0% means no effect; nearly all actives have a fitted effect of over 55% in size
#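 DNA re-replication was detected as more nuclei of elevated Hoechst intensity after 48 hr exposure to compound (23 nL pinned per well of 250 cells).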
# KB-V1 MDR tox: KB-V1 MDR subline cytotoxicity | KB-V1 MDR cells viability, CellTiter-Glo, 72 h | Potency, µM (titrated, usually from 46.1 µM), most hits filed as cytotoxic | actives 3.4% (n = 400,000) | AID 1347076; further: potency means the concentration at half of the fitted maximal effect; on the % scale 0 is the no-effect control and ±100 the full control effect; nearly all actives have a fitted effect of over 60% in size
#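 qHTS viability screen in drug-selected KB-V1 MDR cells: 72 h compound treatment at 37 degrees C, ATP luminescence end point.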
# Active calls of the source: *; i = inactive; ? = inconclusive; · = not tested or not shown; [ ] = dose if it differs, or a comment. Unless noted, the call rests on the fitted dose curve; in most records, active means well fitted curve in the direction sought with a large enough effect; inconclusive means small, poorly fitted or top-dose-only effect, or another doubt; inactive means no such curve, though single readings can be large; an effect the other way counts as inactive or inconclusive.
SMILES,KB-3-1 cytotox,IL1B secr inh,MCF10A rereplic,SW480 rereplic,KB-V1 MDR tox
Cc1noc(/C=C/c2ccco2)c1S(=O)(=O)N1CCC(C(=O)N2CCc3ccccc3C2)CC1,?,?,18µM*,?,i
Cc1nn(Cc2cccc(C(=O)NC(C)c3ccc(C(C)(C)C)cc3)c2)c(C)c1[N+](=O)[O-] (centres undefined),?,-8,?,10%,6.5µM*
COc1ccc(-c2noc(CCC(=O)NCc3cc(Br)ccc3OC)n2)cc1,i,-90*,3%,11%,?
COc1ccc(N2CC(C(=O)Nc3cc(C(F)(F)F)ccc3N3CCCC3)CC2=O)c(OC)c1 (centres undefined),?,9,?,184%,?
CCc1ccccc1NC(=S)N(CCN(C)C)C(C)c1cccnc1 (centres undefined),i,34,2%,-9%,?
CCCCN(C)C(=O)c1ccc2c(=O)n3nc(Nc4cc(C)ccc4C)sc3nc2c1,i,·,·,·,i
COc1ccc(Cl)cc1C(=O)Nc1ccc([N+](=O)[O-])cc1Cl,i,·,·,·,i
Cc1ccc(C)c(N2C(=N)S/C(=C\c3ccc(-c4ccccc4C(=O)O)o3)C2=O)c1,i,5,18µM*,-19%,i
CCOC(=O)N1CCN(C(=O)C(C)N(c2ccccc2)S(C)(=O)=O)CC1 (centres undefined),i,9,-43%,8%,i
CC(=O)NC12CC3CC(C1)CC(C(=O)N1CCN(S(=O)(=O)c4ccccc4C#N)CC1)(C3)C2,i,8,?,-130%,i
COc1ccc(CN(C)S(=O)(=O)c2c(C)noc2C)cc1OC,i,34,3%,-2%,18µM*
CC1(C)CC(=O)C=C(c2ccccc2-c2ccc3cc[nH]c3c2)C1=O,i,5,·,·,?
N#Cc1c(NC(=S)NC(=O)C2CCCC2)sc2c1CCCCC2,i,-54*,?,-2%,?
Cc1noc2ncnc(Oc3cc(Cl)ccc3Cl)c12,i,-102*,?,?,i
CCOC(=O)c1cnc(-c2ccccc2O)nc1Cl,i,13,-9%,2%,i
O=C(c1cc(S(=O)(=O)NCc2ccco2)ccc1Br)N1CCOCC1,i,50,-1%,9%,i
CCCN(C(=O)CCSc1ccc(F)cc1)c1c(N)n(Cc2ccccc2)c(=O)[nH]c1=O,i,2,8%,5%,i
COc1cc(NC(=O)c2ccc(C)cc2C)ccc1NC(=O)c1cc2ccccc2o1,?,-7,9.2µM*,?,i
CS(=O)(=O)N1CCN(c2ccccc2NC(=O)c2cc3ccccc3o2)CC1,i,-11,-2%,-11%,?
CCOC(=O)c1ccc(NC(=O)c2cc(=O)c3ccc(C)c(C)c3o2)cc1,i,·,·,·,i
Cc1ccc(S(=O)(=O)NCC2CCC(C(=O)N3CCN(C)CC3)CC2)cc1 (centres undefined),i,20,18µM*,?,i
CCCCNC(=O)N1CCc2ccccc2C1,i,22,2%,23µM*,i
N#Cc1ccccc1OCc1cccc(S(=O)(=O)N2CCOCC2)c1,i,25,9%,-2%,i
COc1cc(/C=N/NC(=O)c2ccc3nc[nH]c3c2)cc(OC)c1OC(C)=O,i,-10,·,·,i
CS(=O)(=O)Nc1ccccc1C(=O)Nc1cc(Cl)cc(Cl)c1,i,-56*,-3%,-4%,i
SMILES,KB-3-1 cytotox,IL1B secr inh,MCF10A rereplic,SW480 rereplic,KB-V1 MDR tox
CN1CCN(c2nc3c(c(=O)[nH]c(=O)n3C)n2CCCSc2nnnn2-c2ccccc2)CC1,i,6,1%,5%,i
Cn1c2ccccc2c2cc(/C=N/NC(=O)c3cc(O)ccc3O)ccc21,i,-73*,3.7µM*,13%,i
CCOC(=O)c1c(C)c(-c2ccccc2)n(CC(=O)NC2CCCCC2)c1C,i,·,·,·,i
O=C(N/N=C/c1ccccc1[N+](=O)[O-])c1ccc(COc2ccccc2-c2ccccc2)cc1,?,-4,-7%,-4%,2.1µM*
CCOCCc1nn2c(=O)cc(COC(=O)c3ccco3)nc2s1,i,·,·,·,i
O=C(NCc1ccccc1)NC1CCCCC1,i,10,0%,12%,i
Cc1ccc(OCCn2c(-c3ccc(Cl)cc3)nc3ccccc3c2=O)c(C)c1,i,·,·,·,?
CCOC(=O)Cc1nnc(-c2ccccc2)o1,i,-1,8%,-3%,i
O=C(NCc1ccccc1)Nc1cccn(Cc2ccccc2)c1=O,i,-9,7%,-1%,?
COc1ccc(C(=O)NNC(=S)NC(=O)C(C)(C)C)cc1,?,-102*,1%,-5%,i
Cc1ccc(C(=O)OCC(=O)Nc2nc(-c3ccccc3)cs2)cc1NC(=O)c1ccco1,i,-80*,?,-9%,?
COc1cc(C(=O)N2CCN(c3cccc(C)c3C)CC2)cc(OC)c1OC,0.82µM*,106,10µM*,0.73µM*,2.6µM*
OC(CNCc1ccccc1)(c1ccc(F)cc1)c1ccc(F)cc1,i,?,?,16%,i
O=C(O)/C=C/C(=O)Nc1ccccc1C(=O)OCC(=O)c1ccc2c(c1)OCCO2,i,-75*,?,19%,i
Cc1cccc(OCC(=O)Nc2ccc3c(c2)nc(CCN2CCCCC2)n3C)c1,i,-50*,-1%,-12%,i
Cn1cc(S(=O)(=O)N2CCCCCC2)cc1C(=O)N1CCN(c2cccc(Cl)c2)CC1,i,·,·,·,i
O=C(N/N=C/c1cccc([N+](=O)[O-])c1)c1cc(-c2ccc3c(c2)OCO3)n[nH]1,i,2,12µM*,-122%,i
COc1cc(/C=N\Nc2ccc([N+](=O)[O-])cc2)ccc1OCC(=O)Nc1ccc(C)c(C)c1,?,55,5.8µM*,21µM*,i
O=c1c2c3c(sc2nc(NCCO)n1Cc1ccco1)CCCCC3,i,-7,?,-2%,i

# Source: PubChem BioAssay (National Center for Advancing Translational Sciences (NCATS))
